FadD28 binding – inhibitors of FadD28 bisubstrate probe binding, primary screen, biochemical, fluorescence polarization, single point; Mycobacterium tuberculosis FadD28 fatty-acid-AMP ligase; inhibition, % at 12.5 µM; 360,000 tested, 0.22% active; AID 588549, 2011; in the data active means inhibition above about 8.5%, passing the limit was not always enough
Mtb FBA inh – Mtb FBA enzyme inhibitors, primary screen, biochemical, fluorescence, strain H37Rv | Fructose-bisphosphate aldolase (Mycobacterium tuberculosis (strain ATCC 25618 / H37Rv)), … | purified M. tuberculosis FBA, fluorescence read-out | inhibition, % at 1 µM | 360,000 tested, 2.3% active
Target sequence (P9WQA3 whole entry, looked up): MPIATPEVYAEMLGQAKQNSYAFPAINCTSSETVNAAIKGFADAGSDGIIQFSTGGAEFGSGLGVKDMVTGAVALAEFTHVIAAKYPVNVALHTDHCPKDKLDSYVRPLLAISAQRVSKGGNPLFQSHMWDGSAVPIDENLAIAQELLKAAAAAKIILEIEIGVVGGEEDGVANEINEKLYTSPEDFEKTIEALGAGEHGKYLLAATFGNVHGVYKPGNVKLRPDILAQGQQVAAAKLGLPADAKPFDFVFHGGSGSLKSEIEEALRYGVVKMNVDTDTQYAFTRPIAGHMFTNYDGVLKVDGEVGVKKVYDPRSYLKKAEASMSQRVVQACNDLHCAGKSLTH
Rv3671c inh – Rv3671c serine protease inhibitors, primary screen, biochemical, fluorescence polarization, M. tuberculosis H37Rv | P9WHR9 | inhibition, % at 5.96 µM | 320,000 tested, 0.048% active | AID 2606, 2010; in the data active means inhibition above about 38%;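 further: extracellular domain of Rv3671c used as enzyme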
GDH-TPI counter-1 – GDH-TPI coupling enzyme inhibitors, primary screen, artefact control for M. tuberculosis FBA inhibitor project, biochemical, absorbance, full deck; inhibition, % at 4.8 µM; AID 588335, 2011; GDH-TPI coupled enzyme counterscreen, NADH absorbance; 360,000 tested, 1.2% active; in the data active means inhibition above about 30%
Mtb BioA inh – M. tuberculosis BioA enzyme inhibitors, primary screen, biochemical, plate reader, single point, HTS | purified M. tuberculosis BioA enzyme | 7,8-diaminopelargonic acid synthase BioA (Mycobacterium tuberculosis) | inhibition, % at 9.99 µM | 360,000 tested, 0.096% active | AID 602481, 2012; in the data active means inhibition above about 40%
Mtb FBA confirm – M. tuberculosis aldolase blockers, biochemical, fluorescence, strain H37Rv, confirmation. shares compounds with Mtb FBA inh. purified M. tuberculosis FBA, fluorescence read-out. inhibition, % at 1 µM. 5,600 tested, 78% active
GDH-TPI counter-2 – GDH-TPI coupling enzyme inhibitors, artefact control for M. tuberculosis FBA inhibitor project, biochemical, fluorescence, high throughput. shares compounds with Mtb FBA inh. GDH-TPI coupled enzyme counterscreen. inhibition, % at 1 µM. 5,600 tested, 81% active. AID 652141, 2013; in the data active means inhibition above about 10%
Hits are given with their value; – = inactive; · = not tested or not shown; + = active, no number. A selection: hits, their analogues and other compounds. The true share with any hit is near 3%. Unless noted, no stated cut-off is given here; in the data, active means inhibition above about 27%; inactive means the rest.

SMILES	FadD28 binding	Mtb FBA inh	Rv3671c inh	GDH-TPI counter-1	Mtb BioA inh	Mtb FBA confirm	GDH-TPI counter-2
Cc1ccc2nc(NCCC(=O)O)nc(-c3ccccc3)c2c1	–	35.8	–	–	–	48.1	47.9
O=C(C[C@@H]1C[C@H]2c3cc(NC(=O)C4CCOCC4)ccc3O[C@H]2[C@H](CO)O1)NCC1CC1	·	·	·	·	–	·	·
Oc1ccccc1CNc1cnc2ccccc2c1	–	40	–	–	–	–	–
C[C@@H]1CCCCO[C@@H](CN(C)S(=O)(=O)c2ccc(F)cc2)[C@H](C)CN([C@@H](C)CO)C(=O)c2cc(NS(C)(=O)=O)ccc2O1	·	·	·	·	–	·	·
O=C(CN1CCOCC1)Nc1c2c(nc3ccccc13)N(Cc1ccccc1)CC2	–	44	–	–	–	60	51
Cc1csc(NC(=O)CSc2ccc([N+](=O)[O-])cn2)n1	–	–	–	–	–	·	·
C[N+]1(CC(=O)OCCCc2ccccc2)CCCCC1	–	30.1	–	–	·	59.9	41.7
Cc1cc(C)c(C)c(S(=O)(=O)N2CCC(C(=O)NCc3cccs3)CC2)c1C	–	–	·	–	–	·	·
CCC(=O)/C=C1/Sc2ccc(OC)cc2N1CCO	–	–	–	–	·	·	·
C[C@H](CO)N1C[C@H](C)[C@H](CN(C)Cc2ccc(C(F)(F)F)cc2)Oc2c(NC(=O)Nc3cccc4ccccc34)cccc2C1=O	·	·	·	·	–	·	·
Cc1ccc2nc(-c3ccc(C#N)cc3)c(Cc3ccccn3)n2c1	–	61	·	·	–	146	94
CO[C@H](CN(C)Cc1ccc(-c2ccccn2)cc1)[C@H](C)CN(C(=O)Nc1ccc(F)cc1)[C@H](C)CO	·	·	·	·	–	·	·
CCOC(=O)c1cc(C)[nH]c1C	–	–	–	–	·	·	·
COc1ccc(CNC(=O)C[C@@H]2C[C@@H]3c4cc(NC(=O)C5CCC5)ccc4O[C@@H]3[C@H](CO)O2)cc1	·	·	·	·	–	·	·
CC(=O)N=c1c(C#N)cc2c(=O)n3ccccc3nc2n1Cc1ccccc1	–	28	–	–	–	122	108
COC(=O)C[C@@H]1CC[C@@H]2[C@H](COc3ccc(NC(=O)Nc4cccc(C)c4)cc3C(=O)N2C)O1	·	·	·	·	–	·	·
COC(=O)c1ccc(CNC(=O)COC(=O)/C=C/c2cccc(OC)c2)cc1	–	28	·	–	–	168	157
C[C@@H]1CCCCO[C@@H](CN(C)C(=O)Nc2ccc3c(c2)OCO3)[C@H](C)CN([C@@H](C)CO)C(=O)c2cc(NS(C)(=O)=O)ccc2O1	·	·	·	·	–	·	·
COc1ccc(Nc2nc(NCCCN3CCOCC3)nc(N)c2[N+](=O)[O-])cc1	–	–	–	–	·	·	·
CCOC(=O)c1cc2c(c(-c3cccc(-c4cccc(OC)c4)c3)n1)[C@@H](CCO)N(S(=O)C(C)(C)C)C2 (stereo partly specified)	·	·	·	·	–	·	·
C[C@@H]1CN([C@@H](C)CO)C(=O)c2cc(NC(=O)c3ccncc3)ccc2O[C@@H](C)CCCCO[C@H]1CN(C)S(C)(=O)=O	·	·	·	·	–	·	·
Cc1cc(OC(C)C(=O)NCCN2CCOCC2)c2c(C)c(C)c(=O)oc2c1 (stereo unspecified)	–	51.1	–	–	–	116.1	93.5
O=C1c2ccccc2NC(c2ccccc2)N1CCCN1CCOCC1 (stereo unspecified)	–	48	–	–	–	123	107
COc1cc2c3c(c1)C(C)=CC(C)(C)N3C(=O)C2=O	–	29	–	–	·	–	–
CN1CCSc2ccc(C(=O)Nc3ccc(Cl)cc3)cc21	–	33	–	–	·	–	–
CCc1ccc2[nH]c3nc(C)cc(C)c3c(=O)c2c1	–	75.1	–	–	·	74.7	58.8
N=C1/C(=C/c2coc3ccccc3c2=O)C(=O)N=C2SC(c3ccco3)=NN12	–	–	–	–	–	·	·
Cc1cc2[nH]c(=O)cc(-c3ccccc3)n2n1	–	34.0	–	–	–	153.3	119.8
CN(CC(=O)NCc1ccc2c(c1)OCO2)S(=O)(=O)c1ccc(F)cc1	–	–	–	–	·	·	·
